Measured values reported in PubChem BioAssay AID1159580 (chemical genetic matrix, 2015).
“And” between values parts separate entries of the source, which are not always exact repeats. Identical values can stand only once. The whole screen tested about 5,500 compounds, of which about 2,000 (36%) were called active. About 18% were inconclusive and are not listed. Cut-off read from the data, not from the text of the source: active = normalized growth mostly below about 0.91 (no sharp cut-off); inconclusive = no clear call, values can overlap the other calls; inactive = mostly above about 0.92. The list shows a part of the results.

Experiment: chemical genetic growth profiling, strain panel (AID 1159580);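 note: tested at 20 µM; growth read once vehicle control cultures reached saturation at 30 °C; 1 = growth at the plate median or of vehicle wells; lower values mean less growth of the strain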
Conditions: growth OD

Measured: normalized growth

CCCCC1C(=O)N(c2ccccc2)N(c2ccccc2)C1=O
inactive: S. cerevisiae deletion strains, locus YJR075W, strain HOC1, hits give low values 1 | S. cerevisiae deletion strains, locus YKL009W, strain mrt4, hits give low values 0.98 | S. cerevisiae deletion strains, locus YKL068W, hits give low values 0.963 | S. cerevisiae deletion strains, locus YKL085W, strain MDH1 (second series), hits give low values 0.959 | S. cerevisiae deletion strains, locus YKL085W, strain MDH1, hits give low values 0.959 | S. cerevisiae deletion strains, locus YKL160W, strain elf1, hits give low values 1.01 | S. cerevisiae deletion strains, locus YKL190W, strain CNB1, hits give low values 0.972 | S. cerevisiae deletion strains, locus YKR001C, strain vps1, hits give low values 0.994 | S. cerevisiae deletion strains, locus YKR026C, strain gcn3, hits give low values 0.988 | S. cerevisiae deletion strains, locus YKR091W, strain srl3, hits give low values 0.986 | S. cerevisiae deletion strains, locus YLL001W, strain dnm1, hits give low values 0.992 | S. cerevisiae deletion strains, locus YLL026W, hits give low values 0.99 | S. cerevisiae deletion strains, locus YLL041C, strain sdh2, hits give low values 0.985 | S. cerevisiae deletion strains, locus YLR027C, strain aat2, hits give low values 0.987 | S. cerevisiae deletion strains, locus YLR039C, strain RIC1, hits give low values 0.895 | S. cerevisiae deletion strains, locus YLR058C, strain SHM2, hits give low values 0.987 | S. cerevisiae deletion strains, locus YLR102C, strain apc9, hits give low values 0.983 | S. cerevisiae deletion strains, locus YLR113W, strain HOG1, hits give low values 0.899 | S. cerevisiae deletion strains, locus YLR221C, strain rsa3, hits give low values 1.02 | S. cerevisiae deletion strains, locus YLR258W, strain gsy2, hits give low values 0.993 | S. cerevisiae deletion strains, locus YLR262C, strain YPT6 (second series), hits give low values 0.93 | S. cerevisiae deletion strains, locus YLR262C, strain YPT6, hits give low values 0.893 | S. cerevisiae deletion strains, locus YLR268W, strain sec22, hits give low values 1.06 | S. cerevisiae deletion strains, locus YLR320W, strain mms22, hits give low values 1.02 | S. cerevisiae deletion strains, locus YLR330W, strain CHS5, hits give low values 0.984 | S. cerevisiae deletion strains, locus YLR342W, strain FKS1 (second series), hits give low values 0.994 | S. cerevisiae deletion strains, locus YLR342W, strain FKS1, hits give low values 0.978 | S. cerevisiae deletion strains, locus YLR357W, strain rsc2, hits give low values 1.04 | S. cerevisiae deletion strains, locus YLR370C, strain arc18, hits give low values 0.973 | S. cerevisiae deletion strains, locus YLR371W, strain rom2, hits give low values 1 | S. cerevisiae deletion strains, locus YLR384C, strain iki3, hits give low values 0.996 | S. cerevisiae deletion strains, locus YLR418C, strain cdc73, hits give low values 0.995 | S. cerevisiae deletion strains, locus YML016C, strain PPZ1, hits give low values 0.98 | S. cerevisiae deletion strains, locus YML032C, strain rad52, hits give low values 1.02 | S. cerevisiae deletion strains, locus YML120C, strain ndi1, hits give low values 0.999 | S. cerevisiae deletion strains, locus YML124C, strain tub3, hits give low values 0.982 | S. cerevisiae deletion strains, locus YMR058W, strain fet3, hits give low values 0.993 | S. cerevisiae deletion strains, locus YMR078C, strain ctf18, hits give low values 0.988 | S. cerevisiae deletion strains, locus YMR125W, strain sto1, hits give low values 0.989 | S. cerevisiae deletion strains, locus YMR129W, hits give low values 0.986 | S. cerevisiae deletion strains, locus YMR205C, strain PFK2, hits give low values 0.989 | S. cerevisiae deletion strains, locus YMR223W, strain ubp8, hits give low values 0.967 | S. cerevisiae deletion strains, locus YMR231W, strain pep5, hits give low values 0.996 | S. cerevisiae deletion strains, locus YMR263W, strain SAP30, hits give low values 0.997 | S. cerevisiae deletion strains, locus YMR307W, strain GAS1, hits give low values 0.971 | S. cerevisiae deletion strains, locus YNL067W, strain RPL9B, hits give low values 1.02 | S. cerevisiae deletion strains, locus YNL071W, strain lat1, hits give low values 0.994 | S. cerevisiae deletion strains, locus YNL128W, strain TEP1, hits give low values 0.99 | S. cerevisiae deletion strains, locus YNL153C, strain GIM3, hits give low values 1.04 and 1 | S. cerevisiae deletion strains, locus YNL175C, strain NOP13, hits give low values 0.971 | S. cerevisiae deletion strains, locus YNL183C, strain NPR1, hits give low values 0.946 | S. cerevisiae deletion strains, locus YNL197C, strain WHI3, hits give low values 0.976 | S. cerevisiae deletion strains, locus YNL209W, strain ssb2, hits give low values 1 | S. cerevisiae deletion strains, locus YNL224C, strain SQS1, hits give low values 0.972 | S. cerevisiae deletion strains, locus YNL233W, strain BNI4, hits give low values 1.04 | S. cerevisiae deletion strains, locus YNL248C, strain rpa49, hits give low values 1.03 | S. cerevisiae deletion strains, locus YNL250W, strain rad50, hits give low values 0.972 | S. cerevisiae deletion strains, locus YNL271C, strain bni1, hits give low values 0.979 | S. cerevisiae deletion strains, locus YNL298W, strain CLA4, hits give low values 0.998 | S. cerevisiae deletion strains, locus YNL307C, strain MCK1, hits give low values 1.01 | S. cerevisiae deletion strains, locus YNL322C, strain KRE1 (second series), hits give low values 0.982 | S. cerevisiae deletion strains, locus YNL322C, strain KRE1, hits give low values 0.973 | S. cerevisiae deletion strains, locus YNR049C, strain mso1, hits give low values 0.985 | S. cerevisiae deletion strains, locus YNR052C, strain pop2, hits give low values 0.999 | S. cerevisiae deletion strains, locus YOL006C, strain TOP1, hits give low values 1.05 | S. cerevisiae deletion strains, locus YOL012C, strain htz1 0.887 | S. cerevisiae deletion strains, locus YOL147C, strain pex11, hits give low values 0.993 | S. cerevisiae deletion strains, locus YOR001W, strain rrp6, hits give low values 0.99 | S. cerevisiae deletion strains, locus YOR061W, strain CKA2, hits give low values 0.977 | S. cerevisiae deletion strains, locus YOR069W, strain VPS5, hits give low values 0.984 | S. cerevisiae deletion strains, locus YOR070C, strain gyp1, hits give low values 0.999 | S. cerevisiae deletion strains, locus YOR080W, strain dia2, hits give low values 0.987 | S. cerevisiae deletion strains, locus YOR083W, strain WHI5 (second series), hits give low values 0.994 | S. cerevisiae deletion strains, locus YOR083W, strain WHI5, hits give low values 1.02 | S. cerevisiae deletion strains, locus YOR106W, strain vam3, hits give low values 1.03 | S. cerevisiae deletion strains, locus YOR136W, strain idh2, hits give low values 0.982 | S. cerevisiae deletion strains, locus YOR144C, strain elg1, hits give low values 0.985 | S. cerevisiae deletion strains, locus YOR184W, strain ser1, hits give low values 1 | S. cerevisiae deletion strains, locus YOR231W, strain MKK1, hits give low values 0.933 | S. cerevisiae deletion strains, locus YOR265W, strain rbl2, hits give low values 0.988 | S. cerevisiae deletion strains, locus YOR270C, strain vph1, hits give low values 1.02 | S. cerevisiae deletion strains, locus YOR290C, strain snf2, hits give low values 1.02 | S. cerevisiae deletion strains, locus YOR316C, strain cot1, hits give low values 0.986 | S. cerevisiae deletion strains, locus YPL051W, strain arl3, hits give low values 0.992 | S. cerevisiae deletion strains, locus YPL055C, strain LGE1, hits give low values 1 and 0.997 | S. cerevisiae deletion strains, locus YPL078C, strain atp4, hits give low values 1.02 | S. cerevisiae deletion strains, locus YPL106C, strain sse1, hits give low values 1.01 | S. cerevisiae deletion strains, locus YPL240C, strain hsp82, hits give low values 0.994 | S. cerevisiae deletion strains, locus YPL241C, strain CIN2, hits give low values 0.981 and 1 | S. cerevisiae deletion strains, locus YPL256C, strain CLN2, hits give low values 0.914 | S. cerevisiae deletion strains, locus YPR119W, strain clb2, hits give low values 0.977 | S. cerevisiae deletion strains, locus YPR141C, strain kar3, hits give low values 0.961 | S. cerevisiae deletion strains, locus YPR163C, strain tif3, hits give low values 1 | S. cerevisiae deletion strains, locus YPR167C, strain met16, hits give low values 0.993 | S. cerevisiae deletion strains, strain wtn01, hits give low values 1.02 | S. cerevisiae strains, strain wild type, hits give low values 0.984
